PubChem BioAssay (NCI)
This is part of a sample that, as a whole, favours compounds with a hit. Of some 83,000 tested, about 20% had one in any assay.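 The test compound was applied at a single concentration to cells in 96-well plates for 48 hours, and percent growth was recorded.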 Unmarked numbers belong to inactive results. Calls of active or inactive are those of the source. Rule for the calls: active = growth percent below 10; inactive = the rest.

System: MDA-MB-468 breast
Assay: NCI-60 one-dose screen, 48 h (100 = growth as untreated, 0 = no growth, -100 = all killed)
Conditions: 10 µM unless noted

| Structure (SMILES) | growth |
| --- | --- |
| C[PH+](c1nc2ccccc2nc1[PH+](C)C(C)(C)C)C(C)(C)C.C[PH+](c1nc2ccccc2nc1[PH+](C)C(C)(C)C)C(C)(C)C.[Au+].[Cl-] (stereo not drawn) | -80.7% (active) |
| CN(C)c1ccc(C(C#N)(c2ccccc2)c2ccc(N(C)C)cc2)cc1 | 82.8% |
| COc1ccc(/C=C/C(=O)c2cc3c(N)c(C(=O)Nc4cccc5ccccc45)sc3nc2C)cc1 | 58.5% |
| O=S(=O)(Nc1cccc2cc(OS(=O)(=O)c3ccccc3)ccc12)c1ccccc1 | 13.4% |
| Nc1ccccc1-c1ccc(-c2ccc(Cl)cc2)c2c1[nH]c1ccccc12 | 91.5% |
| CC1(c2ccc3ccccc3c2)CCC(=O)O1 (stereo not drawn) | 100% |
| CCC/C=C/C=C/C(=O)N[C@@H](Cc1cc(F)cc(F)c1)C(=O)N[C@@H]1C(=O)N2CCC[C@H]2C(=O)N2CCCC[C@H]2C(=O)N[C@@H](C)C(=O)N2C[C@H](C)C[C@H]2C(=O)O[C@H]1C | -0.457% (active) |
| Nc1nc(N)c2cc(Sc3ccc4ccccc4c3)ccc2n1 | 10.2% |
| COc1cc2ncnc(Nc3ccc(F)c(Cl)c3)c2cc1OCC(=O)N1CCCCC1 | -41.9% (active) |
| CCCC(=O)NC(c1ccc(N(CC)CC)cc1)c1cc(C)c2cccnc2c1O (stereo not drawn) | -16.1% (active) |
| C[C@@H](C[C@H](CC1CC1)c1ccccc1)c1ccc2ccccc2c1 | 101% |
| N#C/C(=C\c1ccc(Br)cc1)n1nnc2cc(Cl)c(Cl)cc21 | -5.24% (active) |
| CCCCC1=C(Br)C(=O)c2ncccc2C1=O | 84.2% |
| O=C1O[C@@H](c2ccccc2Cl)[C@@H]2c3cc4c(cc3CCN12)OCO4 | 96.2% |
| COc1ccc(/C=C/c2nc(Nc3ccc(S(=O)(=O)NC(C)=O)cc3)c3ccccc3n2)cc1 | 53.2% |
| Nc1c(C(=O)Nc2ccccc2Cl)sc2nc3c(cc12)C(=O)CCC3 | 24.9% |
| COc1cc2nc(-c3cnc(N(C)C)nc3)nc(NC3CCN(Cc4ccccc4)CC3)c2cc1OC | -72.1% (active) |
| COc1cc(C(=O)C[n+]2ccccc2)ccc1OC(C)=O | 101% |
| CCCCCCCCCCCCCCCCCc1nccn1CCO | 91.5% |

| Structure (SMILES) | growth |
| --- | --- |
| CCn1cc(C(=O)O)c(=O)c2cc(F)c(N3CCN(CC(=O)Nc4ccccc4)C(C)C3)c(F)c21 (stereo not drawn) | 92.6% |
| CCOC(=O)c1ccc(NC(=O)Nc2nccs2)cc1 | -30.4% (active) |
| O=C1Nc2ccccc2/C1=N/N=C/c1ccsc1 | 78.3% |
| COc1cc2c(c(OC)c1O)C(=O)C(OC)C(c1ccc(O)c(O)c1)O2 (stereo not drawn) | 7.99% (active) |
| COc1ccc2nc(-c3ccc(-c4noc(-c5cc(OC)c(OC)c(OC)c5)n4)cc3)[nH]c2c1 | 68.2% |
| Cc1cc(N(CCNc2ccnc3cc(Cl)ccc23)Cc2cccs2)nc(Cl)n1 | -65.2% (active) |
| Cc1ccc(-c2cn3cc([N+](=O)[O-])ccc3n2)cc1 | 56.3% |
| COc1cc(C(C)(C)C)cc(OC)c1C(O)(c1c(OC)cc(C(C)(C)C)cc1OC)c1c(OC)cc(C(C)(C)C)cc1OC | -88.3% (active) |
| C1CCC(N2CN3c4nonc4N4CN(C5CCCCC5)CN5c6nonc6N(C2)C3C45)CC1 (stereo not drawn) | 99.5% |
| O=C(Nc1ccc(N2CCNCC2)cn1)c1[nH]ncc1Nc1ncnc2sccc12 | -59.5% (active) |
| CN(C)c1oc(C2OC2c2ccccc2)nc1C#N (stereo not drawn) | 90.3% |
| OCCCc1n(Cc2ccc3ccccc3c2)c2ccccc2[n+]1Cc1ccc2ccccc2c1 | -27.7% (active) |
| Cc1ccc(C(=O)c2ccc(CC(=O)N=Nc3c(O)[nH]c4ccc(Br)cc34)n2C)cc1 | 96.6% |
| CCCCn1c(-c2ccc(O)cc2)cn2c3c(=O)[nH]c(=O)n(C)c3nc12 | 43.4% |
| COc1ccc(C(O)c2cc3c(N)c(C(=O)Nc4ccc(Cl)cc4)sc3nc2C)cc1 (stereo not drawn) | 3.39% (active) |
| Cc1[nH]c(C(=O)Nc2ccccc2OC2CCN(CCN3CCOCC3)CC2)c(Cl)c1Cl | 91.6% |
| Cn1cc(-c2nc(-c3c[nH]c4ccncc34)cs2)c2cc(F)ccc21 | -72.8% (active) |
| O=C(N/N=C/c1ccc(Cl)s1)c1[nH]c2ccc(Br)cc2c1-c1ccccc1 | 2.96% (active) |
| O=C1CC[C@@H](C(=O)N[C@H]2CSSC[C@@H](C(=O)N/C=C/c3ccc(O)cc3)NC(=O)[C@H](Cc3ccccc3)NC(=O)[C@@H]3CCCN3C(=O)[C@@H]3CCCN3C2=O)N1 | 89.5% |
